Compound activity: PubChem, several laboratories
Sampled rows, rich in hits. Any-hit rate of the full collection: about 6.2%.
SUMO Mot1 rescue: inhibitors of SUMOylation pathway: yeast Mot1-301 growth rescue | growth rescue, % at 18.8 µM | AID 2716 | S. cerevisiae Mot1-301 growth rescue, ATP luminescence, 38.5C; percent above DMSO median, 100 means doubled | hit rate 1% among 320,000;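 active = every valid replicate shows activation above 250% relative to neutral control wells; inactive = the rest, any valid replicate at or below 250%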
AI-2 QS modul: modulators of Vibrio harveyi AI-2 quorum sensing system | activity change, % at 7.5 µM | AID 2094 | hit rate 0.4% among 300,000 | Vibrio harveyi JMH597 AI-2 luminescence/OD600 ratio, 9 h; hits give low values; strain lacks LuxN and CqsS sensors; 0 = neutral-control median; in the data active = activity change below about -75%, passing the limit was not always enough; inconclusive = no clear call, values can overlap the other calls;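 also: luminescence divided by OD600 gain over 9 h not by final OD600 alone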
AHR act: activators of human aryl hydrocarbon receptor; AHR-responsive luciferase reporter cells, luminescence; P35869; activation, % at 5 µM; hit rate 2.5% among 320,000; in the data active = activation above about 47%
NTR1 ag: activates human neurotensin receptor 1; activation, % at 20 µM; NTR1-U2OS beta-arrestin-GFP spot imaging, agonist mode; AID 493036; hit rate 0.17% among 330,000;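 active = activation at or above 40% of the spot to cytoplasm intensity ratio, with at least 20 cells analyzed; inconclusive = wells under 20 cells, flagged as cytotoxic or low count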
Target sequence (P30989 whole entry, looked up): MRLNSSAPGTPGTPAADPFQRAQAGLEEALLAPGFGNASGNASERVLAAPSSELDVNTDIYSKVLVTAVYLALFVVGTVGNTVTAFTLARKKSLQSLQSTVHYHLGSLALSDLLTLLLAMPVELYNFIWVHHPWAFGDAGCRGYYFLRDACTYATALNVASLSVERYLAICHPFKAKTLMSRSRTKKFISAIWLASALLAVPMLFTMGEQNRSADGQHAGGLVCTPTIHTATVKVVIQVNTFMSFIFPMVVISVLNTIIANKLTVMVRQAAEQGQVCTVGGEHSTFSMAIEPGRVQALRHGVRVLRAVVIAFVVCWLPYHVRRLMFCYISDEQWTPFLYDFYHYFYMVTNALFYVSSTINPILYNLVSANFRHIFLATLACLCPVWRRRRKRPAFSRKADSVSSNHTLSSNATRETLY
NR3A LBD binder: modulates the human NR3A ligand-binding domain. NR3A LBD differential scanning fluorimetry, Tm shift; 0% = protein alone, 100% = glycine-bound protein. Tm shift relative to glycine control, % at 25 µM. hit rate 2.5% among 340,000. AID 1259313;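 active = melting temperature shift of at least 10% of the positive control shift, at one fixed dose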
Cardio protect: modulators protecting cardiomyocytes from myocardial damage; protection from H2O2 cell death, % at 20 µM; hit rate 0.63% among 360,000; H9c2 cardiomyocytes, H2O2 injury protection, ATPLite, 2 h;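 active = compounds giving at least 50% protection of heart cells from peroxide-induced death in the single-dose screen, raw or plate-pattern-corrected value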
Hits are given with their value; i = inactive; ? = inconclusive; nt = not tested or not shown.

SMILES	SUMO Mot1 rescue	AI-2 QS modul	AHR act	NTR1 ag	NR3A LBD binder	Cardio protect
COc1ccc(NC(=O)C2CC(=O)N(c3ccccc3F)C2)cc1S(=O)(=O)N1CCCCC1 (stereo not given)	nt	nt	nt	nt	nt	i
CC(C)[C@H](NC(=O)N1c2ccccc2NC(=O)[C@@H]1C(C)C)C(=O)N[C@@H](Cc1ccccc1)C(=O)O	i	i	i	i	i	i
O=[N+]([O-])c1ccc(N/N=C/c2ccc(OCc3cccc4ccccc34)cc2)nc1	i	i	i	i	28	i
O=[N+]([O-])c1ccc(O)c(/C=N/NC(=S)Nc2ccc(Cl)cc2Cl)c1	i	i	i	i	i	i
O=C(NCc1cccnc1)c1ccc(COc2ccc(Cl)cc2Cl)o1	i	i	i	i	i	i
CCC(=O)N1CCC1(C)C(=O)Nc1nccs1 (stereo not given)	nt	nt	nt	nt	nt	i
O=C(O)Cc1sc(Nc2cccc3ccccc23)nc1-c1ccccc1	i	nt	61	i	i	i
Cc1ccccc1C(=O)Nc1ccc(S(=O)(=O)NCC2CCCO2)cc1 (stereo not given)	nt	nt	nt	nt	nt	i
O=C(CSc1nc(-c2cccs2)cc(C(F)(F)F)n1)Nc1cc(OCC(F)(F)F)cc([N+](=O)[O-])c1	i	i	i	i	15	i
COc1ccccc1CNS(=O)(=O)c1ccc(Cl)s1	i	i	i	i	i	i
Cc1ccccc1/C=N/Nc1ncnc2nc[nH]c12	i	i	i	i	i	i
CS(=O)(=O)c1ccc2nc(NC(=O)c3cc4ccccc4o3)sc2c1	i	i	i	i	26	i
O=C(Nc1c(-c2ccc(Cl)cc2)[nH][nH]c1=O)c1ccccn1	nt	nt	nt	nt	nt	i
Cc1ccc(-c2cc(O)cc3sc(=O)oc23)cc1C	i	i	i	i	10	i
O=C(N/N=C/c1ccc[nH]1)c1c[nH]c2ccccc12	nt	i	nt	i	32.4	i
O=[N+]([O-])c1ccc(Cl)c(/C=N/N2CCN(c3ccccc3)CC2)c1	i	i	58	i	i	i
COc1cc(/C=C/c2ccc3cccc(O)c3n2)ccc1O	i	i	i	i	i	i
COc1c([N+](=O)[O-])c(=O)oc2ccccc12	i	i	i	i	12.6	i
Cc1nn(-c2ccccc2)c(C)c1/C=N/NC(=O)c1cc(C(C)(C)C)[nH]n1	i	i	i	i	i	54.2
C/C(=N/NC(=O)c1cc(-c2cccc([N+](=O)[O-])c2)n[nH]1)c1cccc(O)c1	i	i	i	i	10.5	i
Cc1ccc2nc(SCC(=O)NNC(=O)c3ccccc3)[nH]c2c1	i	i	52	i	i	i
N#Cc1ccc(C(=O)OCC(=O)N2CCCC2)cc1	i	i	i	i	i	i
COc1ccc(-c2n[nH]c(C)c2-c2ccc(Cl)cc2)c(O)c1	i	i	i	i	10	i
Cc1c(C(=O)N(Cc2ccccc2)C(C)C)oc2ccc(S(=O)(=O)N3CCOCC3)cc12	i	i	i	i	i	i
Cc1ccc(Cl)cc1NC(=S)N/N=C/c1cccc2ccccc12	i	i	55	i	i	i
SMILES	SUMO Mot1 rescue	AI-2 QS modul	AHR act	NTR1 ag	NR3A LBD binder	Cardio protect
COC(=O)c1ccc(Cn2c(C)c(C(=O)NCc3cccs3)sc2=O)o1	nt	nt	nt	nt	nt	52
O=C(CCc1nc2ccccc2c(=O)[nH]1)N1CCN(S(=O)(=O)c2cccc([N+](=O)[O-])c2)CC1	i	i	i	i	i	70.4
CCC1(C)N=C(c2ccc3c(c2)OCO3)CC(c2ccccc2O)N1 (stereo not given)	i	i	73.3	i	i	i
Oc1c(Br)cc(Br)cc1C=NCc1ccccc1	i	i	i	i	i	76.3
O=C(COC(=O)c1ccco1)Nc1ccc([N+](=O)[O-])cc1Cl	i	nt	i	i	i	i
Cc1c(/C=N/Nc2nc3ccccc3[nH]2)c2ccccc2n1C	i	i	108	i	i	i
O=C(Nc1ccc(Cl)cc1)NN1CC(=O)N(c2cccc(C(F)(F)F)c2)CC1=O	i	i	i	i	30	i
O=C(CN1C(=O)C2CC=CCC2C1=O)Nc1nc(-c2ccc(F)cc2)cs1 (stereo not given)	i	nt	i	i	i	58.2
CCOC(=O)Cc1csc(NC(=O)Nc2cccc(OC)c2)n1	i	i	i	i	14	i
O=C(NC(Nc1nc2ccc([N+](=O)[O-])cc2s1)(C(F)(F)F)C(F)(F)F)c1cccnc1	i	i	i	i	i	i
O=C(Nc1ccccn1)C(=O)Nc1ccccn1	i	i	i	i	i	i
CC(=O)C1=C(O)C(=O)N(c2cccc(Br)c2)C1c1ccccc1Cl (stereo not given)	i	nt	i	i	i	i
COc1ccc(-c2nnc(OCc3ccccc3)c3ccccc23)cc1	i	i	56	i	16	i
CCOC(=O)C1=C(COC(=O)c2ccc([N+](=O)[O-])o2)NC(=O)NC1C (stereo not given)	i	nt	i	i	i	61
CC12CCC(O)CC1=CCC1C2CCC2(C)C3=NN=CC3CC12 (stereo not given)	nt	nt	nt	nt	i	i
O=C(Nc1ccc(N=Nc2ccccc2)cc1)c1cccc(Cl)c1	i	i	i	i	26	i
O=C(CCNC(=O)c1ccc([N+](=O)[O-])cc1)Nc1nc2ccccc2[nH]1	nt	nt	nt	i	i	i
O=C(O)CCc1ccc(-c2ccc(F)cc2)n1CC(=O)O	i	i	i	i	i	i
O=C(NCc1nc(-c2ccc(C(F)(F)F)cc2)no1)Nc1cc(Cl)cc(Cl)c1	i	nt	i	i	32.8	i
COc1ccc(NC(=O)CN(C)C(=O)CCc2c[nH]c3ccccc23)cc1	i	i	i	i	i	i
COC(=O)c1ccc(N2C(=O)CC(SCCN)C2=O)cc1 (stereo not given)	i	i	i	i	12.4	i
CCC1CN(S(=O)(=O)c2cc(-c3cc(C)no3)ccc2OC)c2cc(C)ccc2O1 (stereo not given)	i	i	i	i	i	i
COC(=O)N/N=C/c1cn(CCOc2ccccc2OC)c2ccccc12	i	i	60	i	i	i
Cc1c(C(=O)OCC(=O)N(C)CC(=O)Nc2ccc(F)cc2)oc2ccccc12	i	nt	i	i	i	i
O=C(Nc1nc(-c2ccccn2)cs1)c1ccc(Cl)s1	i	-196.5	i	i	19.2	i
SMILES	SUMO Mot1 rescue	AI-2 QS modul	AHR act	NTR1 ag	NR3A LBD binder	Cardio protect
O=C(CN1CCN(C(=O)N2CCOCC2)CC1)Nc1cc(Cl)ccc1Cl	i	i	i	i	i	i
c1ccc(-c2nnc(OCc3cccnc3)c3ccccc23)cc1	i	i	i	i	i	i
COC(=O)c1ccc(NC(=O)c2ccc(NS(=O)(=O)c3cccc4cccnc34)cc2)cc1	i	i	i	i	i	i
CCc1cc(/C(Cc2ccccn2)=N\Nc2ccccc2)c(O)cc1O	i	i	77	i	i	i
CSc1nccc(NC(=O)c2cccc(Br)c2)n1	i	i	i	i	i	i
CC(=O)OCC1OC(n2cc(F)c(=O)[nH]c2=O)C(OC(C)=O)C1OC(C)=O (stereo not given)	i	i	i	i	i	i
CNc1cc([N+](=O)[O-])ccc1N/C=C/C(=O)c1cccs1	i	i	74	i	i	i
Clc1cccc(-c2nnc(-c3ccno3)o2)c1	i	i	i	i	i	i
O=C(Nc1ccc(F)cc1)c1ccc(COc2ccccc2)cc1	i	i	i	i	i	i
CC(=O)n1cc([C@@H]2C=C(C(=O)NCc3ccccc3)O[C@H](OCCCCO)C2)c2ccccc21	i	i	73	i	i	i
